Results on 40 molecules are retold here after PubChem BioAssay (NCI).

Molecules are shown by their SMILES. About 83,000 compounds went through this panel and 20% of them were active in at least one assay; those are over-represented in the sample as a whole.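 In brief: 96-well plates, 48 h treatment, single concentration, percent growth endpoint.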 Values without a mark were called inactive. Calls of active or inactive are those of the source.

This experiment relates to TK-10 renal. Description: NCI-60 one-dose screen, 48 h (100 = growth as untreated, 0 = no growth, -100 = all killed). To be noted: 10 µM unless noted. As for the experimental part:
Growth inhibition of the TK-10 human tumor cell line is measured as a screen for anti-cancer activity. Cells are grown in 96 well plates and exposed to the test compound for 48 hours. Compounds are tested at a single concentration, which is 10^-5 M for most compounds. The reported endpoint is percent growth (GI% or GIPRCNT), where numbers from 0 - 100% represent growth inhibition, and numbers from -100% - 0 represent cell death. For example, a value of 40 represents 60% growth inhibition. A value of 0 means no net growth occurred over the course of the experiment. A value of -40 indicates 40% of cells at the beginning of the experiment died by the end of the experiment. A value of -100 means all cells are dead at the end of the experiment.
NCI-60 Human Tumor Cell Lines Screen was performed using the standard one-dose NCI protocol, which is described in more detail at https://dtp.cancer.gov/discovery_development/nci-60/default.htm.
Compounds with GIPRCNT values below 10 were considered active. Activity score was based on GIPRCNT using the following formula: […]
Score is 0 for GIPRCNT values of 100 or above, 50 for GIPRCNT values of 0, and 100 for GIPRCNT values of -100.
On to `CC1(C)N=C(N)N=C(N)N1c1ccc(OCCCCOc2ccc(S(=O)(=O)F)cc2)c(Cl)c1`, for which the growth was 11.3%.
As for `C[C@]12CC[C@H]3[C@@H](C[C@@H]4N=C(c5ccc(O)cc5)S[C@@]45C[C@H](O)CC[C@]35C)[C@@H]1CC[C@@H]2O`, the growth is 89.3%.
`N#Cc1ncc(/N=C/c2ccc(N(CCCl)CCCl)cc2)s1`: the growth is 92.8%.
Regarding `C[C@@H]1O[C@@H](O[C@H]2CC[C@@]3(C)[C@H](CCC4[C@@H]3C(O)C[C@]3(C)[C@@H](c5ccc(=O)oc5)CC[C@]43O)C2)[C@H](O)[C@H](O)[C@H]1O` (stereo not given in full), the growth was -97% (active).
As to `O=C(NCc1ccc([N+](=O)[O-])cc1)Nc1ccc(S(=O)(=O)F)cc1`, the growth is 78.1%.
For the molecule `CC(C)(C)NCC(O)c1ccccc1Cl` (stereo not given), the growth was 17.3%.
As to `Nc1nc(N)c(-c2ccc(Cl)c(Cl)c2)c(/C=C/c2ccc(S(=O)(=O)F)cc2)n1`, the growth was 86.8%.
On to `O=S(=O)(O)c1ccc(-c2ccc([As](=O)(O)O)cc2)cc1`, for which the growth is 95.5%.
The figure for `CCN1CC2(CN(CC)C1=S)C(=O)NC(=O)NC2=O` is 98.5%; for `COc1ccc(C(c2ccc(OC)cc2)C(Cl)(Cl)Cl)cc1` it is 90.3%; for `CC(N)Cc1ccc(O)cc1` (stereo not given) it is 98.3%.
Take `O=C(CF)N(O)c1ccc(/C=C/c2ccccc2)cc1`: the growth was 67.4%.
For the molecule `CC(=O)O[C@H]1C[C@H](O[C@H]2[C@@H](O)C[C@H](O[C@H]3[C@@H](O)C[C@H](O[C@H]4CC[C@@]5(C)C(CCC6C5C[C@@H](O)[C@]5(C)[C@@H](C7=CC(=O)OC7)CC[C@]65O)C4)O[C@@H]3C)O[C@@H]2C)O[C@H](C)[C@H]1O[C@@H]1O[C@H](CO)[C@@H](O)[C@H](O)[C@H]1O` (stereo not given in full), the growth was -91% (active).
Next, `COc1ccc(C2=NN(c3ccccc3)C(c3sc(N(CCCl)CCCl)nc3Cl)C2)cc1` (stereo not given): 117%; `COc1cc(C2CC(=O)Nc3nc(N)[se]c32)c(OC)c2c1OCO2` (stereo not given): 109%.
`COP(=S)(OC)Oc1ccc(SC)c(C)c1`: the growth is 124%.
Next, `CC1(C)N=C(N)N=C(N)N1c1ccc(CCCCc2ccc(S(=O)(=O)F)cc2)c(Cl)c1`: 23%; `CN(Cc1cccnc1)N=O`: 91.6%; `COc1cc[c]([Hg][Cl])cc1`: 114%.
Turning to `CC1(C)CC2(CC(C)(C)c3cc(O)c(O)cc32)c2cc(O)c(O)cc21`, the growth is 117%.
Turning to `Nc1ccc(N)c2c1Oc1ccccc1O2`, the growth was 131%.
As to `CNC(C)Cc1ccccc1` (stereo not given) (tested in a mixture with another compound), the growth was 92.8%.
The figure for `COc1ccccc1N1CCN(CCc2c[nH]c3cc4c(cc23)OCO4)CC1` is 89.7%; for `CC(C)(C)N(Cc1ccccc1)N=O` it is 102%; for `CC(CC(C#N)(c1ccccc1)c1ccccc1)N1CCOCC1` (stereo not given) it is 105%.
Regarding `O1[As]2O[As]3O[As]1O[As](O2)O3`, the growth was 3.92% (active).
The figure for `C=CCc1ccc(OC(=O)Cc2ccccc2)c(OC)c1` is 110%; for `Nc1c(Br)cc([N+](=O)[O-])cc1[N+](=O)[O-]` it is 114%; for `Oc1c(Br)cc(Br)cc1Br.[Cu+2]` it is 117%.
Consider `Nc1ncnc2c1c(C(=O)NO)cn2C1OC(CO)C(O)C1O` (stereo not given), for which the growth was 6.25% (active).
`COc1cc(C2=NN(c3ccccc3)C(c3sc(N(CCCl)CCCl)nc3Cl)C2)cc(OC)c1OC` (stereo not given): the growth was 102%.
With `O=[N+]([O-])c1ccccc1N1CCNCC1`, the growth is 96.2%.
Next, `CC(=O)O[C@H]1CCC2(C)C(=CCC3C2CCC2(C)/C(=N/OC(=O)c4ccc(N(CCCl)CCCl)cc4)CCC32)C1` (stereo not given in full): 79.8%.
Take `NC(Cc1ccc2c(c1)OCO2)c1ccc2c(c1)OCO2` (stereo not given): the growth was 105%.
`O=[N+]([O-])c1cccc([As]=[As]c2cccc([N+](=O)[O-])c2)c1` (stereo not given): the growth is -98.4% (active).
Next, `CC1(C)N=C(N)N=C(N)N1c1ccc(OCCCCNC(=O)c2ccc(S(=O)(=O)F)cc2)c(Cl)c1`: 57.9%; `ClCCN(CCCl)c1ccc(C=NCCc2c[nH]c3ccccc23)cc1`: 88%; `C1CNC2CCCC2C1` (stereo not given): 103%.
As to `Cc1cc(NC(=O)CCc2ccc(N3C(N)=NC(N)=NC3(C)C)cc2)ccc1S(=O)(=O)F`, the growth was 14.1%.
`[N-]=[N+]=NC(C(=O)O)c1ccccc1` (stereo not given): the growth was 106%.
